The record followed here is ChEMBL document CHEMBL3988442, “University of Dundee, Small-Polar-MMV Screening Library” (2021).

Out of some 48,000 compounds screened, about 13,000 (27%) showed an effect of 50% or more. The list shows a part of the results.

In this assay the test system is Wolbachia pipientis. Description: Anti-Wolbachia Cell-Based Screen. Further details: scale not given: in the data most compounds retested in dose-response had high values. Conditions: 5 µM. Format: functional.
Take `O=C(c1ccc(-c2cccs2)cc1F)N1CCN(CCO)CC1`: the “Percent Effect” value was -12.79%. Consider `CCc1cnc(N2CC[C@H]3[C@H]2CC(=O)N3c2cccnc2)nc1.O=C(O)C(F)(F)F.O=C(O)C(F)(F)F`, for which the “Percent Effect” value was -6.023%. The figure for `Fc1cccc(N2CCCC3(CN(Cc4nccs4)CCO3)C2)c1.O=C(O)C(F)(F)F.O=C(O)C(F)(F)F` (stereo unspecified) is -19.19%.

In the case of `O=C(Cc1ccc(CO)cc1)N1CCN(c2ccccc2Cl)C(=O)C1`, the “Percent Effect” value came out at -19.49%.

Take `O=C(Nc1ccc2c(c1)OC1(CCCCC1)O2)c1ccc(=O)[nH]n1`: the “Percent Effect” value is given as 13.01%.

Take `CNC(=O)CNC(=O)c1ccc(-c2scnc2C)nc1`: the “Percent Effect” value is listed as 75.09%. Consider `COc1ccc(C(=O)NCC(C)(O)CCc2ccccc2)cc1` (stereo unspecified), for which the “Percent Effect” value is -2.442%.

With `CCC(C)C(=O)N(Cc1ccccn1)C1CC1` (stereo unspecified), the “Percent Effect” value is -10.35%.

For the compound `CN(CCNC(=O)N1CCN(Cc2ccon2)CC1)c1ccccc1`, the “Percent Effect” value was -8.314%. For the compound `Cc1c(C(=O)NCCCS(C)(=O)=O)cccc1-c1ccccn1`, the “Percent Effect” value stood at 78.39%.

Take `CCc1cccc(C)c1NC(=O)c1ccccc1N(C)S(C)(=O)=O`: the “Percent Effect” value is on record as 89.09%. As to `CCCS(=O)(=O)N1CCOCC2(CCN(c3ccccn3)C2)C1.O=C(O)C(F)(F)F` (stereo unspecified), the “Percent Effect” value is listed as -9.194%.

On to `O=C(N1CCCC(n2cncn2)C1)C1(c2cccc(F)c2)CCCC1` (stereo unspecified), for which the “Percent Effect” value is reported as 112.9%.

Consider `CCOc1ccc(C(=O)NC2CC2)cc1C`, for which the “Percent Effect” value is -6.669%.

As for `CC(c1ccccc1)n1c(SCC(=O)O)nnc1-c1ccccc1Cl` (stereo unspecified), the “Percent Effect” value is 9.035%. The figure for `CN(C)CC1(O)CCCN(C(=O)Cn2nc3ccccc3n2)CC1` (stereo unspecified) is -26.73%. The figure for `CCn1cc(NC(=O)NCC(c2cccc(F)c2)N(C)C)cn1` (stereo unspecified) is 0.3988%.

On to `Cc1cccc2c1nc1n2[C@@H](CNC2CCCCC2)COC1`, for which the “Percent Effect” value is listed as -2.586%.

`CCC1CN(C(=O)c2[nH]nc(C)c2Br)CCO1` (stereo unspecified): the “Percent Effect” value is -57.1%. For the compound `Cl.Cn1nc(C2CCN(C(=O)CCN3CCOCC3)CC2)c2cccnc21`, the “Percent Effect” value stood at 110.8%. To `Cc1cc(C(=O)NC2CCCN(c3ccccc3)C2=O)on1` (stereo unspecified) belongs -7.232%.

For `Cc1c(C(=O)N(C)C)cccc1N(C)S(C)(=O)=O`, the “Percent Effect” value was 107%. To `CCC(NCc1nccn1C)c1nc(C(F)(F)F)cs1` (stereo unspecified) belongs 20.15%; to `O=C(c1ccn(-c2ccccc2Cl)n1)N1CCSCC1`, -7.672%; to `CC(=O)N1CCN([C@@H]2CC[C@@H](NC(=O)c3ccc(C)nc3)[C@H]2O)CC1`, 126.1%. The figure for `COc1cccc(-c2n[nH]cc2-c2nc(CN3CCCC3)no2)c1` is -0.8918%; for `CNC(=O)c1ccc(C(=O)N2CCCC(n3ccnc3C)C2)cn1` (stereo unspecified) it is 94.35%. Turning to `c1cnc(NCc2noc3c2CN(C2CCOCC2)CC3)nc1`, the “Percent Effect” value is given as -17.2%. Take `COc1ncccc1CN1CCN(c2noc(C(C)C)n2)CC1`: the “Percent Effect” value was -8.091%.

As to `c1coc(CNCC2Cn3nncc3CO2)c1` (stereo unspecified), the “Percent Effect” value came out at 91.63%. Consider `Cc1noc(C)c1-c1n[nH]c2c1CN(S(=O)(=O)c1cccnc1)CC2`, for which the “Percent Effect” value worked out at 2.189%. To `CCNc1ccnc(N2Cc3cnn(Cc4ccc(F)cc4)c3C2)n1` belongs -10.41%. To `CN(C)c1ncnc2c1CCN(C(=O)c1cccnc1)CC2.O=C(O)C(F)(F)F` belongs 9.198%; to `CCc1nccn1C1CCCN(C(=O)CCCc2ccccn2)C1` (stereo unspecified), 115.4%. To `Cc1nc(C#N)c(N2CCC(c3nc(-c4ccc(F)cc4)no3)CC2)o1` belongs 10.17%; to `CC1(C)CN(C(=O)c2ncc(F)cc2F)CCC1(O)CN1CCOCC1` (stereo unspecified), -6.83%. With `CN(C)CCN(C)S(=O)(=O)Cc1ccc(Br)cc1`, the “Percent Effect” value came out at -1.249%. To `Cc1ccc(C(=O)O)cc1NC(=O)C1CC=CC1` belongs -2.837%; to `O=C1CCC(C(=O)NCc2nncn2-c2ccccc2)CN1` (stereo unspecified), 3.893%; to `CC(=O)Nc1nc(CN2CCCC2Cn2cccn2)cs1` (stereo unspecified), -22.51%. The figure for `CCCS(=O)(=O)N1CCC2(CN(c3ccsc3)C(=O)CN2C)C1.O=C(O)C(F)(F)F` (stereo unspecified) is 2.599%; for `CCc1cnc(CN(C)C2CCN(CCc3ccccn3)C2)o1` (stereo unspecified) it is -9.613%.

For the compound `CCCn1ccnc1CN1CCC(Oc2cccc(F)c2)(C(=O)O)CC1`, the “Percent Effect” value was -7.212%. On to `CNC(=O)c1cccc(NC(=O)NC(C)c2cc(C)oc2C)c1C` (stereo unspecified), for which the “Percent Effect” value is reported as -16.36%. The figure for `CC(=O)N1CCN(Cc2ccsc2)CC2(CC(=O)N(C)C2)C1.O=C(O)C(F)(F)F` (stereo unspecified) is 101.7%. The figure for `O=C(NCC1CC1)c1cc2c(s1)CCN2c1ncccn1` is 107.3%. To `O=C(C[C@@H]1COC[C@H]2CN(Cc3ccc(F)cc3)C[C@@H]12)N1CCOCC1.O=C(O)C(F)(F)F` belongs 19.83%; to `CC(C)(O)CN1CCC(=O)N(Cc2ccco2)Cc2cc(F)ccc21`, 108.3%.

Consider `Cc1noc([C@@H]2C[C@H]3OCC[C@H]3N(S(=O)(=O)c3cccnc3)C2)n1.O=C(O)C(F)(F)F`, for which the “Percent Effect” value was -2.374%. In the case of `CC(C)(C)NC(=O)CNC(=O)CCc1ccccc1Br`, the “Percent Effect” value is on record as 12.72%. The figure for `COc1ccc(C)cc1-c1[nH]c2ccccc2c1C(=O)O` is 86.15%; for `CNCc1cn(C2CCN(CCC(C)c3ccccc3)CC2)nn1` (stereo unspecified) it is 95.9%. Take `Cc1ocnc1C(=O)N1CC[C@@H](O)[C@@H](O)[C@H](N2CCC(F)(F)CC2)C1`: the “Percent Effect” value worked out at 120%. Take `CN(C)C1CCN(C(=O)c2n[nH]c3c2CCN(CC2CCC2)C3)CC1`: the “Percent Effect” value was determined as 111.2%. Regarding `CC(O)CNC(=O)NCc1cccnc1OC1CCCC1` (stereo unspecified), the “Percent Effect” value is listed as 3.42%. The figure for `CC1(C)COCCN1C(=O)CCc1nc(-c2ccc(Cl)cc2)no1` is -5.513%; for `Cl.NCC(=O)N1CCC(c2ccnc(Nc3cc(C(F)(F)F)ccn3)n2)C1` (stereo unspecified) it is 119.4%. The figure for `CC(=O)N1CC[C@@]2(O)CCCC[C@H]2[C@@H]1c1ccccc1` is 132.1%. For `CCOCC(=O)N1CC[C@H]2OCC[C@@]2(COc2ncccc2F)C1.O=C(O)C(F)(F)F`, the “Percent Effect” value is on record as -3.289%. The figure for `Cn1c(SCC(=O)NC(C)(C#N)C2CC2)nc2ccccc21` (stereo unspecified) is -4.187%; for `Fc1cccc(CN2CCN(Cc3cscn3)CC2)c1` it is -6.647%. For the compound `CCc1nc(C)sc1CN1CC[C@@](O)(CCOC)[C@H](C)C1`, the “Percent Effect” value came out at 97.23%.

Take `CCN1CC[C@@]2(C(=O)N(C)C)CCN(S(=O)(=O)c3ccccc3)CC[C@@H]12.O=C(O)C(F)(F)F`: the “Percent Effect” value is listed as 1.516%.

Regarding `Cc1ncc(-c2ccnc(NCCO)n2)c(C2CCCCC2)n1`, the “Percent Effect” value is listed as 70.45%. The figure for `Cc1cccc(-c2c[nH]c(C3CCCN3C(=O)C3CCOCC3)n2)c1` (stereo unspecified) is 16.55%. The figure for `CCOC(=O)N1[C@@H](c2ccco2)[C@@H](C(=O)O)C[C@]12CCCCNC2=O` is 122.2%.
